Results as given in PubChem BioAssay (Tox21).
The source made the active and inactive calls. Where a call stands in place of a potency, no number is given. The call rests on the fitted dose curve; in most records, active means well fitted curve in the direction sought with a large enough effect in the repeat runs; inconclusive means weak or mixed curves; inactive means flat fitted curve, though single readings scatter.

test: qHTS assay to test for compound auto fluorescence at 460 nm (blue) in HEK293 cell free culture (AID 720681); details: cell-free medium, autofluorescence 405/460 nm (blue); series mostly up to 91.3 µM
Description: U.S. Tox21 Program National Center for Advancing Translational Sciences [NCATS] NIH Chemical Genomics Center [NCGC] U.S. Environmental Protection Agency [EPA] National Institutes of Environmental Health Sciences [NIEHS] National Toxicology Program [NTP] U.S. Food and Drug Administration [FDA] Tox21 Assay Overview: Compound auto fluorescence often interferes with screening of the compound library against various biological targets and signaling pathways. Some of these compounds may have fluorophoric properties. Such properties may interfere with the assay outputs resulting in false positives and/or negatives. To decrease such complications and ensure the compound activities are relevant in terms of biological response, the Tox21 10K compound library was screened for auto fluorescence. From the fluorophores used as reporter signals in our screening assays, the auto fluorescence equivalencies of compounds against three fluorophores have been evaluated: Triamterene, Fluorescein and Rose Bengal sodium for blue, green and red fluorescence, respectively. The fluorescence intensities were measured using Excitation/Emission wavelengths at 405/460nm, 485/535nm and 540/590nm for blue, green and red labels, respectively. This assay includes the blue fluorescence data.
Tox21 Assay Protocol Summary: 5 uL of culture medium (DMEM containing 10% FBS) per well was dispensed into black wall/clear bottom 1536-well plates using a Multidrop Combi Dispenser (ThermoFisher Scientific, Waltham, MA). After 23 nL compound or DMSO vehicle was transferred into assay plate by a pintool work station (Kalypsys, San Diego, CA), fluorescence intensities in the assay plates were measured by an Envision (PerkinElmer, Shelton, CT) plate reader using three labels for measuring blue, green and red fluorescence at […] 460, 535 and 590nm respectively.

SMILES	Potency
Clc1cccc(Cl)c1	inactive
CC(C)CON=O	inactive
CCCCSP(=O)(SCCCC)SCCCC	inactive
Cc1cccc(N=Nc2ccc(N(C)C)cc2)c1	inactive
O=S(=O)(O)C(F)(F)C(F)(F)C(F)(F)C(F)(F)C(F)(F)C(F)(F)C(F)(F)C(F)(F)F	inactive
ClCc1ccccn1	inactive
CC1CC(=O)O1 (stereo not given)	inactive
CC(C)COC(=O)c1ccccc1C(=O)OCC(C)C	inactive
[Cl-].[Cl-].[Cl-].[Fe+3]	inactive
C=C(C)C#N	inactive
CCOP(=S)(OCC)OP(=S)(OCC)OCC	inactive
O=C(O)CF	inactive
CNC(=O)Oc1cccc2c1OC(C)(C)C2	inactive
OCCOCCO	inactive
O=[N+]([O-])c1ccc(Cl)c([N+](=O)[O-])c1	inactive
O=C(O)c1nn(Cc2ccc(Cl)cc2Cl)c2ccccc12	inactive
Nc1ccc2ccccc2c1	inactive
CC(C)(O)C(=O)Nc1ccc([N+](=O)[O-])c(C(F)(F)F)c1	inactive
Brc1ccc(Br)cc1	inactive
ClC(Cl)=C(Cl)C(Cl)=C(Cl)Cl	inactive

SMILES	Potency
CCOP(=S)(OCC)SCSC(C)(C)C	inactive
Cc1cc(Cl)ccc1N=CN(C)C	inactive
COc1ccc(CO)cc1	inactive
CC(C)(c1ccccc1)c1ccc(O)cc1	inactive
CC(C)(C#N)N=NC(C)(C)C#N	inactive
S=c1[nH]c2ccccc2[nH]1	inactive
Nc1ncn[nH]1	inactive
O=C1CCCO1	inactive
CC(C)=CC1C(C(=O)OCN2C(=O)C3=C(CCCC3)C2=O)C1(C)C (stereo not given)	inactive
COc1ccc(O)c(C(C)(C)C)c1	inactive
CN(C)c1ccccc1	inactive
CCCCOC(=O)COC(=O)c1ccccc1C(=O)OCCCC	inactive
c1ccc(C2CO2)cc1 (stereo not given)	inactive
CCC1(c2ccc(N)cc2)CCC(=O)NC1=O (stereo not given)	inactive
NN=C(N)N	inactive
OC(c1ccc(Cl)cc1)(c1cncnc1)c1ccccc1Cl (stereo not given)	inactive
CC(C)Nc1ccc(Nc2ccccc2)cc1	inactive
CC(C)(O)C#N	inactive
ClC(Cl)(Cl)Br	inactive
C[C@]12CCC(=O)C=C1CC[C@@H]1[C@@H]2CC[C@@]2(C)[C@H]1CC[C@]2(C)O	inactive
